Measurements taken from PubChem BioAssay (EPA / NIEHS).
Results filed as inconclusive are left out. Activity calls are given as the source filed them. Rule for the calls, unless noted: active = hit-call score of the fitted dose curve at least 0.9, where 1 is the maximum; inactive = score below 0.9.

Columns and labels:
[1] = ACEA_ER_80hr: ACEA Biosciences xCELLigence Real-Time Cell Analysis on Estrogen Receptor Agonism for Proliferation (AID 2282667; active = hit-call score of the fitted dose curve at least 0.9, where 1 is the maximum); conditions: T47D proliferation, impedance (xCELLigence), 80 h
In short: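 Real-time impedance growth kinetics of human T-47D breast cells read 80 h after dosing, gain-of-signal fitted relative to DMSO. Compounds: 1:4 serial series, top final concentration 100 uM, n = 2.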

[2] = ATG_CRE_CIS: Attagene CIS-FACTORIAL HepG2 Assay for human cAMP Responsive Element (CRE) binding protein 3 (AID 2282926); conditions: HepG2 CRE cis-reporter, Attagene multiplexed mRNA; actives raise or lower the signal
In short: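 Multiplexed transcription-unit reporters transfected into HepG2; 24 h dosing; RT-PCR/capillary electrophoresis fluorescence read-out; bidirectional fit vs DMSO.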

[3] = target: CCAAT/enhancer-binding protein beta (Homo sapiens) (UniProt P17676); experiment: ATG_C_EBP_CIS: Attagene CIS-FACTORIAL HepG2 Assay for human CCAAT/Enhancer Binding Protein (C/EBP) beta (AID 2282927); conditions: HepG2 Attagene cis-factorial transcription factor reporter; actives raise or lower the signal
Chain of CCAAT/enhancer-binding protein beta (Homo sapiens) (P17676 whole entry, looked up, the tested form may be a part): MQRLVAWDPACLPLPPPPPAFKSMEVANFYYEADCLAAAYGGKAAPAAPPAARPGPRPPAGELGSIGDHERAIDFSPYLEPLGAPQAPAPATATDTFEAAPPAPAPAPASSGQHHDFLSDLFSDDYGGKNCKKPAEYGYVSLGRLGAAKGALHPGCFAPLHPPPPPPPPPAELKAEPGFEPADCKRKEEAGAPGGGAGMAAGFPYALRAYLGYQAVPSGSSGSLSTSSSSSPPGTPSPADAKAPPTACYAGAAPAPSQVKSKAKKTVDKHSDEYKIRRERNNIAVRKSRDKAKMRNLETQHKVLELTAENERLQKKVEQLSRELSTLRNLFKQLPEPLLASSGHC
In short: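 Endogenous C/EBPb-driven reporter transcripts measured in transfected human HepG2 cells at 24 h via RT-PCR and capillary electrophoresis of labelled fragments. Activity fitted in both directions relative to DMSO baseline.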

[4] = ATG_CMV_CIS: Attagene CIS-FACTORIAL HepG2 Assay for human CMV (Internal Marker) (AID 2282928); conditions: HepG2 CMV promoter reporter, transcription factor profiling; actives raise or lower the signal;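 note: endpoint acts as a background internal control marker rather than a target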
In short: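 After transient transfection of HepG2 with reporter transcription units driven by cis-regulatory promoters, cells receive test chemical for 24 h. Labeled reporter amplicons, digested with HpaI, are sized and quantified by capillary electrophoresis against DMSO.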

[5] = ATG_DR4_LXR_CIS: Attagene CIS-FACTORIAL HepG2 Assay for human Liver X Receptor (LXR), DR4 submotif (AID 2282929); conditions: HepG2 Attagene DR4 cis-reporter, mRNA transcription; actives raise or lower the signal
In short: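 Measures endogenous transcription factor activity via a DR4-driven reporter transcript in human HepG2 cells. Compounds incubated 24 h; mRNA quantified by RT-PCR and capillary electrophoresis, analysed as gain or loss of signal versus DMSO.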

[6] = ATG_AP_1_CIS: Attagene CIS-FACTORIAL HepG2 Assay for human Activator Protein 1 (AP-1) (AID 2282931); conditions: HepG2 Attagene cis-factorial AP-1 reporter mRNA; actives raise or lower the signal
In short: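 Bidirectional concentration-response fitting against DMSO controls. Underlying signal: reporter mRNA from cis-promoter constructs in transiently transfected HepG2, measured after 24 h by RT-PCR and capillary electrophoresis.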

[7] = ATG_AP_2_CIS: Attagene CIS-FACTORIAL HepG2 Assay for human Activator Protein 2 (AP-2) (AID 2282932); conditions: HepG2 AP-2 cis-reporter, Attagene transcription factor profiling; actives raise or lower the signal
In short: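 HepG2, transient MRTU transfection, cis-regulated reporters; 24 h compound exposure; RNA isolated, RT-PCR, 6-FAM labelling, HpaI digest, CE fluorescence. DMSO = negative control/baseline, bidirectional fit.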

[8] = ATG_BRE_CIS: Attagene CIS-FACTORIAL HepG2 Assay for human Bone Morphogenetic Protein (BMP) Response Element (BRE) (AID 2282933); conditions: HepG2 BMP response element reporter, Attagene transcription factor profiling; actives raise or lower the signal
In short: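 Endogenous transcription factor activity read in transiently transfected HepG2 cells after 24 h chemical exposure. Bidirectional curve fitting against DMSO; readout is reporter transcript level by RT-PCR with capillary electrophoresis of labelled products.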

[9] = target: Retinoic acid receptor alpha (Homo sapiens) (UniProt P10276); experiment: ATG_DR5_RAR_CIS: Attagene CIS-FACTORIAL HepG2 Assay for human Retinoic Acid Receptor Alpha (RARE), DR5 submotif (AID 2282934); conditions: HepG2 Attagene cis-factorial RARE DR5 reporter, mRNA; actives raise or lower the signal;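 for AC50: reporter responds to endogenous RAR alpha beta and gamma in HepG2 not RARA alone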
Chain of Retinoic acid receptor alpha (Homo sapiens) (P10276 whole entry, looked up): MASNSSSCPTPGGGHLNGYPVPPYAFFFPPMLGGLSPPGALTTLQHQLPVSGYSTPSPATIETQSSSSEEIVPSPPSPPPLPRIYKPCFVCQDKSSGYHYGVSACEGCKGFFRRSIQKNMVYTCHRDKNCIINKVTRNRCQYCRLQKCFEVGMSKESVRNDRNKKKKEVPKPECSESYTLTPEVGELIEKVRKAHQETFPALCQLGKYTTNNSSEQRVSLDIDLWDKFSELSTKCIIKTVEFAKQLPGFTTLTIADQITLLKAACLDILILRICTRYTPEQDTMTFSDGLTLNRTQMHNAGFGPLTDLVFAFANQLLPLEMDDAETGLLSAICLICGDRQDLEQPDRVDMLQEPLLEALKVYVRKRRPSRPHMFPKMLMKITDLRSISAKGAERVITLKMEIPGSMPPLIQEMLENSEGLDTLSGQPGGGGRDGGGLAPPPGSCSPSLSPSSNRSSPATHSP
In short: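 Reporter transcripts from a DR5-regulated unit, measured via RT-PCR plus capillary electrophoresis, reflect endogenous RAR activity in transiently transfected human HepG2 liver cells. Exposure lasted 24 h; gain or loss of signal scored against DMSO.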

[10] = target: Transcription factor E2F1 (Homo sapiens) (UniProt Q01094); experiment: ATG_E2F_CIS: Attagene CIS-FACTORIAL HepG2 Assay for human E2F Transcription Factor 1 (AID 2282935); conditions: HepG2 Attagene cis-reporter, E2F reporter RNA transcripts; actives raise or lower the signal
Chain of Transcription factor E2F1 (Homo sapiens) (Q01094 whole entry, looked up): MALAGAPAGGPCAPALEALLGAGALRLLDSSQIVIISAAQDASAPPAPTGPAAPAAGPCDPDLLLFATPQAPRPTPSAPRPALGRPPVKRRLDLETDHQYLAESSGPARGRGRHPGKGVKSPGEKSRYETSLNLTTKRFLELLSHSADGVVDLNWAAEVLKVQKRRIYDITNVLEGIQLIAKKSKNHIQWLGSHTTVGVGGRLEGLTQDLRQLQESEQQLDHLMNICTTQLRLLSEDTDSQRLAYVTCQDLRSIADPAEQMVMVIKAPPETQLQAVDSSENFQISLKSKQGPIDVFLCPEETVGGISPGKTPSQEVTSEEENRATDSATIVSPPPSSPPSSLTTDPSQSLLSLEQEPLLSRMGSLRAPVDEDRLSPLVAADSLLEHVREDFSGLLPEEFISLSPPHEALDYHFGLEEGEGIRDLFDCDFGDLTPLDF
In short: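 Cis-element reporter mRNA induction in transiently transfected HepG2, 24 h exposure. Activity fitted in both directions relative to DMSO negative control.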

[11] = ATG_E_Box_CIS: Attagene CIS-FACTORIAL HepG2 Assay for human Enhancer Box (E-box) (AID 2282936); conditions: HepG2 E-box cis-reporter transcription, actives raise or lower the signal
In short: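 Cells: HepG2 (human liver), transient MRTU transfection. Exposure 24 h. RNA → oligo(dT) RT → PCR → 6-FAM label → HpaI → CE. Activity fitted both directions relative to DMSO.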

[12] = ATG_M_61_CIS: Attagene CIS-FACTORIAL HepG2 Assay for M61 Transcription Factor (Internal Marker) (AID 2282937); conditions: HepG2 Attagene CIS-FACTORIAL M61 internal marker reporter; actives raise or lower the signal
In short: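 Fluorescence from labelled cDNA fragments, separated by capillary electrophoresis, quantifies reporter induction. HepG2 cells bearing transiently transfected cis-promoter MRTUs were incubated with test chemical for 24 h; DMSO defined baseline for gain/loss fitting.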

[13] = ATG_EGR_CIS: Attagene CIS-FACTORIAL HepG2 Assay for human Early Growth Response 1 (EGR1) (AID 2282938); conditions: HepG2 Attagene CIS-FACTORIAL EGR reporter mRNA; actives raise or lower the signal
In short: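 Cell-based multiplex transcription assay: HepG2 carrying transfected cis-element reporter units, 24 h chemical treatment. Fluorescence from capillary electrophoresis of RT-PCR products gives mRNA levels; fitting is bidirectional relative to DMSO.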

[14] = ATG_M_19_CIS: Attagene CIS-FACTORIAL HepG2 Assay for M19 Transcription Factor (Internal Marker) (AID 2282939); conditions: HepG2 Attagene CIS-FACTORIAL M19 internal marker reporter; actives raise or lower the signal
In short: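 Internal marker readout, fitted in both directions against DMSO, from HepG2 cells carrying transfected cis-element reporter constructs; RT-PCR and capillary electrophoresis of reporter mRNA after 24 h exposure.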

[15] = ATG_ERE_CIS: Attagene CIS-FACTORIAL HepG2 Assay for Estrogen Response Element (ERE) (AID 2282940); conditions: HepG2 ERE cis-reporter, Attagene RNA transcript; actives raise or lower the signal
In short: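 After 24 h compound treatment, RNA from transfected HepG2 cells was reverse-transcribed, reporter cDNA PCR-amplified, FAM-labelled, HpaI-cut and resolved by capillary electrophoresis. ERE-driven cis reporter transcripts reflect endogenous factors; gain or loss scored against DMSO.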

[16] = ATG_Ets_CIS: Attagene CIS-FACTORIAL HepG2 Assay for human Erythroblast Transformation Specific (ETS) (AID 2282941); conditions: HepG2 ETS cis-reporter transcription, actives raise or lower the signal
In short: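 Human HepG2 hepatoma cells were transiently transfected with promoter-driven reporter constructs and treated for 24 hours. Reporter transcripts were quantified by RT-PCR with fluorescent primer extension; bidirectional curve fitting used DMSO as reference.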

[17] = target: Hepatocyte nuclear factor 3-beta (Homo sapiens) (UniProt Q9Y261); experiment: ATG_FoxA2_CIS: Attagene CIS-FACTORIAL HepG2 Assay for human Forkhead box A2 (FOXA2) (AID 2282942); conditions: HepG2 cis-reporter transcription factor activity, 24 h; actives raise or lower the signal
Chain of Hepatocyte nuclear factor 3-beta (Homo sapiens) (Q9Y261 whole entry, looked up): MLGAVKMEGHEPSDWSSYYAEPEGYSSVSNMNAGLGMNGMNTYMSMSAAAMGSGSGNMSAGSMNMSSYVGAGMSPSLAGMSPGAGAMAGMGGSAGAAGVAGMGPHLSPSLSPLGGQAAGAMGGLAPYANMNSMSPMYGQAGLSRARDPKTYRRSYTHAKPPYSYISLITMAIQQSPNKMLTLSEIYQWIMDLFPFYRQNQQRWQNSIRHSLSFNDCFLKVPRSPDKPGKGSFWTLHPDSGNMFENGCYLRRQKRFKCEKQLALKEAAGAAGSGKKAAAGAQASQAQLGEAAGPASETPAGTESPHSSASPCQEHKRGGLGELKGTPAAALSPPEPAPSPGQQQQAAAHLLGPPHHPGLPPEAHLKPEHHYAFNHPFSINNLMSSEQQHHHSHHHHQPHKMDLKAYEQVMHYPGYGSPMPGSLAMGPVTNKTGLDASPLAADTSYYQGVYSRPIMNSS
In short: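 In transiently transfected human HepG2 cells, promoter-driven reporter mRNA levels after 24 h chemical exposure are determined via RT-PCR with capillary electrophoresis. DMSO serves as baseline for bidirectional fitting.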

[18] = ATG_FoxO_CIS: Attagene CIS-FACTORIAL HepG2 Assay for human Forkhead box O (FoxO) (AID 2282943); conditions: HepG2 Attagene cis-reporter, FoxO element, mRNA; actives raise or lower the signal
In short: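 Endogenous transcription factor activity read from multiplexed cis-promoter reporter transcripts in transiently transfected HepG2, 24 h after dosing. Reporter RNA measured via RT-PCR plus capillary electrophoresis of FAM-labeled products; gain or loss relative to DMSO.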

[19] = ATG_GATA_CIS: Attagene CIS-FACTORIAL HepG2 Assay for human GATA Binding Protein (AID 2282944); conditions: HepG2 GATA cis-element reporter, Attagene multiplex mRNA; actives raise or lower the signal
In short: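 Reporter transcripts from a GATA cis-regulated unit, among multiplexed reporters in transfected HepG2 cells, were measured by RT-PCR with capillary electrophoresis after 24 h dosing. Induction or loss scored relative to DMSO.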

[20] = target: Aryl hydrocarbon receptor (Homo sapiens) (UniProt P35869); experiment: ATG_Ahr_CIS: Attagene CIS-FACTORIAL HepG2 Assay for human Aryl Hydrocarbon Receptor (Ahr) (AID 2282930); conditions: HepG2 AhR cis-factorial reporter transcription; actives raise or lower the signal
Chain of Aryl hydrocarbon receptor (Homo sapiens) (P35869 whole entry, looked up): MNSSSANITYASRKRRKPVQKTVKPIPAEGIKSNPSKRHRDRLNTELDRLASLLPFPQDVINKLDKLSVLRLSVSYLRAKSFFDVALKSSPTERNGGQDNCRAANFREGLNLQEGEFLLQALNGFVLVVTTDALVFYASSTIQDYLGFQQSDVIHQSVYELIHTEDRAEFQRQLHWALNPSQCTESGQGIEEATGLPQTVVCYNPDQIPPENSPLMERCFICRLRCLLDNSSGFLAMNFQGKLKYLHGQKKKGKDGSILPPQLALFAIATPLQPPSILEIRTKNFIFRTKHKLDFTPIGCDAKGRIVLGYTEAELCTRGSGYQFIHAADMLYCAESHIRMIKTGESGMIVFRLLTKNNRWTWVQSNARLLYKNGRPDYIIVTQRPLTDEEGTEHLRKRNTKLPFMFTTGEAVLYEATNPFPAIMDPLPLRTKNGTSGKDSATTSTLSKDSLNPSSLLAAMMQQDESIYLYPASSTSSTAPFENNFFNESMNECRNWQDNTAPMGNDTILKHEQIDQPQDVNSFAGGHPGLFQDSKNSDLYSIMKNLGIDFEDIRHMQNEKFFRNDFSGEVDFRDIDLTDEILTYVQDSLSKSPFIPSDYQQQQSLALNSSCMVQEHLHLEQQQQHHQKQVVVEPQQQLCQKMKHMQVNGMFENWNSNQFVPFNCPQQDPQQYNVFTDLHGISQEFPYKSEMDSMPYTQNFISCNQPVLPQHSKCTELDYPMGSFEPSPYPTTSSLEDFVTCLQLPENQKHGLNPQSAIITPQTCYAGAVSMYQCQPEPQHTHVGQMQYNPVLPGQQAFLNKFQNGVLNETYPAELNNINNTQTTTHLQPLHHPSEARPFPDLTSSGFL
In short: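 Reporter mRNA levels, quantified by RT-PCR and fluorescent capillary electrophoresis, reflect endogenous AhR transcriptional activity in HepG2 cells carrying transfected cis-promoter reporter constructs. Readout at 24 h post-dose; gain or loss fitted against DMSO baseline.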

Measured: AC50

CN(C)C(C)(C)CO
active: [1] 50 µM
not listed: [20]
inactive: all other assays above

C[Si](C)O[Si](C)C
not listed: [9]
inactive: all other assays above

COC(F)(C(F)F)C(F)(F)F (centres undefined)
not listed: [9] | [20]
inactive: all other assays above

O=C=NCc1cccc(CN=C=O)c1
not listed: [9]
inactive: all other assays above

O=C1c2ccccc2C(=O)c2c(Cl)cccc21
not listed: [5]
inactive: all other assays above

O=S(=O)(OCC(F)(F)F)C(F)(F)C(F)(F)C(F)(F)C(F)(F)F
active: [4] 42.3 µM | [5] 104 µM | [6] 48.1 µM | [8] 58.2 µM | [9] 17.6 µM
not listed: [17] | [20]
inactive: all other assays above

O=C(c1ccccc1)c1ccc(Cl)cc1
active: [15] 44.4 µM
not listed: [9] | [11] | [18]
inactive: all other assays above
